The values below come from ChEMBL document CHEMBL3988442, “University of Dundee, Small-Polar-MMV Screening Library” (2021).

For some assays here: Results with a measured potency or affinity are listed apart.

Common to all, as to design: scale not given: direction of the effect not stated beside the values
In test [1] the target is Protein translocase subunit SecA (Escherichia coli (strain K12)) (UniProt P10408). Kind of test: Assay to Identify E. coli SecA ATPase Inhibitors. The format is functional. As to conditions: 30 µM.
Chain of Protein translocase subunit SecA (Escherichia coli (strain K12)) (P10408 whole entry): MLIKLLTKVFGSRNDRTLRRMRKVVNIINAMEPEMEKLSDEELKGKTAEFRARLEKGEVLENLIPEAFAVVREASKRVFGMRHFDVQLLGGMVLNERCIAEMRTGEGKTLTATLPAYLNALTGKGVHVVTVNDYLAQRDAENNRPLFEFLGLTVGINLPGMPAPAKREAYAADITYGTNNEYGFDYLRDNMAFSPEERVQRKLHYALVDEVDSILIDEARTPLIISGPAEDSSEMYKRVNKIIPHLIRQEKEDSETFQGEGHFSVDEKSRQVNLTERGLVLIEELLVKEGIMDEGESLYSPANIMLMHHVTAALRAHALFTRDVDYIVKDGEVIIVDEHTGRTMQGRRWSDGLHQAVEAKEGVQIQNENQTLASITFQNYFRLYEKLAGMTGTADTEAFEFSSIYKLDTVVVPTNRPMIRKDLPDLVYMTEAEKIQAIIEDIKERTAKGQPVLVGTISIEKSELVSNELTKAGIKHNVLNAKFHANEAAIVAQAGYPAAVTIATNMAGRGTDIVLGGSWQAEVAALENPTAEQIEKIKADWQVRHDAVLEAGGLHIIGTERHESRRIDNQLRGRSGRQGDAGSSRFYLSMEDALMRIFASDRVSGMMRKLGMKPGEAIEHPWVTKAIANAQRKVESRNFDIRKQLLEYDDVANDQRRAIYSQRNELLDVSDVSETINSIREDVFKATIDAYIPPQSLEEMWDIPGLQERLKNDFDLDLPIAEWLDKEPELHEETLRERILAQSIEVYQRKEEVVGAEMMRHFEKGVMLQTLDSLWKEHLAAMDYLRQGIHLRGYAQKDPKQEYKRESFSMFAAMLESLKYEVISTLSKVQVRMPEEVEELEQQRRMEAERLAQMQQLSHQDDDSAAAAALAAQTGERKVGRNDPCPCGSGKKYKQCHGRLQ
Test [2] concerns the target T1, Ubiquitin-activating enzyme e1, putative (Leishmania donovani (strain BPK282A1)) (UniProt E9BSI1).
T1 sequence (whole entry): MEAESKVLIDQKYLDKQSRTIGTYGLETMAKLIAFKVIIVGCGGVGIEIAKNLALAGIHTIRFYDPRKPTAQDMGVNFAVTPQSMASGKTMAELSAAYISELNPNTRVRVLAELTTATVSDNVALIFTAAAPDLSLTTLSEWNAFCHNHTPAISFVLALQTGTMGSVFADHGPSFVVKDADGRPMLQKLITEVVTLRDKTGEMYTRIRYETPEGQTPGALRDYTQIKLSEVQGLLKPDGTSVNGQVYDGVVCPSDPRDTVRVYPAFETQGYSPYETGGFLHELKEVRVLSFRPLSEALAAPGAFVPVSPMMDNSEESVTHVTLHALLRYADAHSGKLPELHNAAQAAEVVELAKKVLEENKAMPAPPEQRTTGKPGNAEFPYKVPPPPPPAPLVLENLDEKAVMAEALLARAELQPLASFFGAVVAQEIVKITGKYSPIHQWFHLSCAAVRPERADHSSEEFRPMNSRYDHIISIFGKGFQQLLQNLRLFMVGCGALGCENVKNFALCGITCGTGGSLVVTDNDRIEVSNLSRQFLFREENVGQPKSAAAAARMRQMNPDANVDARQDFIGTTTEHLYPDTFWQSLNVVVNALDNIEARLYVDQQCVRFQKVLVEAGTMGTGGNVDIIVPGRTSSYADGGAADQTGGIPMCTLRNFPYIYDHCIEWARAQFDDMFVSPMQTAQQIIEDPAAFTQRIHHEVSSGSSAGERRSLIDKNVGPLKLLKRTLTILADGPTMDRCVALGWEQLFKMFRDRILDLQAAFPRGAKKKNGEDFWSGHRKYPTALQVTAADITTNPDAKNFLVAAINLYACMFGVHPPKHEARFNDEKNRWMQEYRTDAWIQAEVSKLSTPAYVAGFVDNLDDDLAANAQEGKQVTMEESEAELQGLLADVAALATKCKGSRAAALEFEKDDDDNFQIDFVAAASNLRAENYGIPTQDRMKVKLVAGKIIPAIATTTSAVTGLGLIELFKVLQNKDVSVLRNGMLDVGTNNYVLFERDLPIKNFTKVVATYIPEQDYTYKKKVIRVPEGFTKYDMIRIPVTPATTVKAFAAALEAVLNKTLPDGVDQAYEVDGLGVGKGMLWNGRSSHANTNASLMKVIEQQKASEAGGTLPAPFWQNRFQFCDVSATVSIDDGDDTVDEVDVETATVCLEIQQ
As to the kind of experiment: Leishmania donovani Ubiquitin Activating Enzyme (LdE1). The class given is functional. As to conditions: 30 µM.

Test [3] addresses AMP-activated protein kinase, AMPK (Homo sapiens) (UniProt P54646+O43741+P54619+Q9UGJ0+Q9Y478+Q13131+Q9UGI9). As to the kind of experiment: AMP-dependent Kinase enzyme assay. An in vitro enzyme assay that detects ADP turnover that is directly proportional to AMPK activity. This uses naive AMPK that is activated during the assay with MK-8722. The class given is functional. As to conditions: 30 µM.

In test [4] the target is Sialic acid-binding Ig-like lectin 9 (Homo sapiens) (UniProt Q9Y336). Kind of test: Hs-Siglec9 ALPHAscreen SOP 20170721. Particulars: 10 µM. (In general: Bead proximity is the source of the signal in Alpha formats.)
Chain of Sialic acid-binding Ig-like lectin 9 (Homo sapiens) (Q9Y336 whole entry): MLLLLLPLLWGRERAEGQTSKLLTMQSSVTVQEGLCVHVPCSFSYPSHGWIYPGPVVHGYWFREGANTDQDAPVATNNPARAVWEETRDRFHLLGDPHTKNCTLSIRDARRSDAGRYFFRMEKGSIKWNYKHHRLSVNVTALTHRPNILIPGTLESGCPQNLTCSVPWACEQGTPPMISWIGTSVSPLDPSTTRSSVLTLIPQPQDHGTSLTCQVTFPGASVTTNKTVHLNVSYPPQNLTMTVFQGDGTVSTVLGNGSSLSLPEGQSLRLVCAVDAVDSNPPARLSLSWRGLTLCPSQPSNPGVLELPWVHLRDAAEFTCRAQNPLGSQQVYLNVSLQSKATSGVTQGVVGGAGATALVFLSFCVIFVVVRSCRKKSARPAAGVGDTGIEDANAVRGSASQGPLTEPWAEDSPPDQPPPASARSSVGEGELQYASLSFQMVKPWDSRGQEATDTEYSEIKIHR
Test [5] concerns Trypanosoma cruzi. As to the kind of experiment: Trypanosoma cruzi phosphomannomutase and mannose-1-phosphate guanylyltransferase assay. The format is functional. Particulars: 10 µM.
Test [6] addresses T2, Arginase-2, mitochondrial (Homo sapiens) (UniProt P78540).
T2 sequence (whole entry): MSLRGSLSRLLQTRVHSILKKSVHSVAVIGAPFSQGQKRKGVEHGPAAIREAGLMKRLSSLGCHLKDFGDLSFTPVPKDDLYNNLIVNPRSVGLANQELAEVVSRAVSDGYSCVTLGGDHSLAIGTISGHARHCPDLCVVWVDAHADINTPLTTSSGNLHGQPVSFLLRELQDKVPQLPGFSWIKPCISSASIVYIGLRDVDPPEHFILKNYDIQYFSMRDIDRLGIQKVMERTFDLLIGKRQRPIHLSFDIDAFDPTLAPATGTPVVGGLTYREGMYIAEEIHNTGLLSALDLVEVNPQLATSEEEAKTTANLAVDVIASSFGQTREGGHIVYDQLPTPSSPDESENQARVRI
Kind of test: in vitro enzyme assay to detect the production of urea directly proportional to the activity of Arginase II. Note: in the data most compounds retested in dose-response had high values. The class given is functional. Particulars: 33.3 µM.

The target of test [7] is T3, Proteasome subunit beta (Trypanosoma cruzi) (UniProt O96673).
T3 sequence (whole entry): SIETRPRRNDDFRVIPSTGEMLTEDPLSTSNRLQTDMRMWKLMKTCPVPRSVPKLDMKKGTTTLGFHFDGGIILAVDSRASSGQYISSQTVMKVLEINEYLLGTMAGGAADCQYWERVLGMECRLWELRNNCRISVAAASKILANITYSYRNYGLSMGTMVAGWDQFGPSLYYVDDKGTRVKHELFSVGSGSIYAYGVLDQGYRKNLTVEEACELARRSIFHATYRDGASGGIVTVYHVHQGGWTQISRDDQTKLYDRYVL
As to the kind of experiment: Trypanosoma cruzi proteasome chymotrypsin-like activity (TcProtChymo) assay. Note: in the data most compounds retested in dose-response had high values. The format is functional. Particulars: 9.37 µM.

The species named for test [8] is Homo sapiens. Kind of test: To identify inhibition of the IFN signalling (Jak-Stat) pathway via expression of an eGFP reporter gene under the control of an IFN-stimulated response element (ISRE) containing MxA promoter. As to conditions: 30 µM. The class given is functional.
The target in test [9] is T4, Tyrosyl-tRNA synthetase, putative (Trypanosoma cruzi (strain CL Brener)) (UniProt Q4DSP6).
T4 sequence (whole entry): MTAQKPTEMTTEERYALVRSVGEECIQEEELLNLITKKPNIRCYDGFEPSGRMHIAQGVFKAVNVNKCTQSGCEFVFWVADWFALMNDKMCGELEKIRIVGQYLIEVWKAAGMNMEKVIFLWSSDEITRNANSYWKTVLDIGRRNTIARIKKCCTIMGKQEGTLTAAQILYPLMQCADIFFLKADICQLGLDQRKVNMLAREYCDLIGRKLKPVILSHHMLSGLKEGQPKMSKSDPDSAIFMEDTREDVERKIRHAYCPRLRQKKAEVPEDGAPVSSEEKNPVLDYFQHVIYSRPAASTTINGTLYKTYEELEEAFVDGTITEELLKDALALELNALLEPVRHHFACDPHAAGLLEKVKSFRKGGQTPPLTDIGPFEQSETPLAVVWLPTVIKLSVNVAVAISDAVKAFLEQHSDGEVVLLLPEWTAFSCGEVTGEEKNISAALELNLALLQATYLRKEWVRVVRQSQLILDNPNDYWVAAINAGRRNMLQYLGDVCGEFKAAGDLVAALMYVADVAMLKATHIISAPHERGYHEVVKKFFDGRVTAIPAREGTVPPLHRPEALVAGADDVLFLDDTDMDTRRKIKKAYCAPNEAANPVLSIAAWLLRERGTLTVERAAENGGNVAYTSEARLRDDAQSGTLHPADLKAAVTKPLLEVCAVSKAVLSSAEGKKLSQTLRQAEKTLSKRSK
Kind of test: Trypanosoma cruzi tyrosyl tRNA synthetase (TcYRS) _High Tyrosine SOP. Note: in the data most compounds retested in dose-response had high values. The class given is functional. As to conditions: 30 µM.

Test [10] concerns the target T4, Tyrosyl-tRNA synthetase, putative (Trypanosoma cruzi (strain CL Brener)). Kind of test: Trypanosoma cruzi tyrosyl tRNA synthetase (TcYRS) SOP. The format is functional. Particulars: 30 µM.
The target in test [11] is Chromo domain-containing protein 1 (Saccharomyces cerevisiae (strain ATCC 204508 / S288c) (Baker's yeast)) (UniProt P32657). As to the kind of experiment: ScCHD-1 Enzyme Inhibition Assay. Note: in the data most compounds retested in dose-response had high values. As to conditions: 30 µM. The format is functional.
Chain of Chromo domain-containing protein 1 (Saccharomyces cerevisiae (strain ATCC 204508 / S288c) (Baker's yeast)) (P32657 whole entry, the tested form may be a part): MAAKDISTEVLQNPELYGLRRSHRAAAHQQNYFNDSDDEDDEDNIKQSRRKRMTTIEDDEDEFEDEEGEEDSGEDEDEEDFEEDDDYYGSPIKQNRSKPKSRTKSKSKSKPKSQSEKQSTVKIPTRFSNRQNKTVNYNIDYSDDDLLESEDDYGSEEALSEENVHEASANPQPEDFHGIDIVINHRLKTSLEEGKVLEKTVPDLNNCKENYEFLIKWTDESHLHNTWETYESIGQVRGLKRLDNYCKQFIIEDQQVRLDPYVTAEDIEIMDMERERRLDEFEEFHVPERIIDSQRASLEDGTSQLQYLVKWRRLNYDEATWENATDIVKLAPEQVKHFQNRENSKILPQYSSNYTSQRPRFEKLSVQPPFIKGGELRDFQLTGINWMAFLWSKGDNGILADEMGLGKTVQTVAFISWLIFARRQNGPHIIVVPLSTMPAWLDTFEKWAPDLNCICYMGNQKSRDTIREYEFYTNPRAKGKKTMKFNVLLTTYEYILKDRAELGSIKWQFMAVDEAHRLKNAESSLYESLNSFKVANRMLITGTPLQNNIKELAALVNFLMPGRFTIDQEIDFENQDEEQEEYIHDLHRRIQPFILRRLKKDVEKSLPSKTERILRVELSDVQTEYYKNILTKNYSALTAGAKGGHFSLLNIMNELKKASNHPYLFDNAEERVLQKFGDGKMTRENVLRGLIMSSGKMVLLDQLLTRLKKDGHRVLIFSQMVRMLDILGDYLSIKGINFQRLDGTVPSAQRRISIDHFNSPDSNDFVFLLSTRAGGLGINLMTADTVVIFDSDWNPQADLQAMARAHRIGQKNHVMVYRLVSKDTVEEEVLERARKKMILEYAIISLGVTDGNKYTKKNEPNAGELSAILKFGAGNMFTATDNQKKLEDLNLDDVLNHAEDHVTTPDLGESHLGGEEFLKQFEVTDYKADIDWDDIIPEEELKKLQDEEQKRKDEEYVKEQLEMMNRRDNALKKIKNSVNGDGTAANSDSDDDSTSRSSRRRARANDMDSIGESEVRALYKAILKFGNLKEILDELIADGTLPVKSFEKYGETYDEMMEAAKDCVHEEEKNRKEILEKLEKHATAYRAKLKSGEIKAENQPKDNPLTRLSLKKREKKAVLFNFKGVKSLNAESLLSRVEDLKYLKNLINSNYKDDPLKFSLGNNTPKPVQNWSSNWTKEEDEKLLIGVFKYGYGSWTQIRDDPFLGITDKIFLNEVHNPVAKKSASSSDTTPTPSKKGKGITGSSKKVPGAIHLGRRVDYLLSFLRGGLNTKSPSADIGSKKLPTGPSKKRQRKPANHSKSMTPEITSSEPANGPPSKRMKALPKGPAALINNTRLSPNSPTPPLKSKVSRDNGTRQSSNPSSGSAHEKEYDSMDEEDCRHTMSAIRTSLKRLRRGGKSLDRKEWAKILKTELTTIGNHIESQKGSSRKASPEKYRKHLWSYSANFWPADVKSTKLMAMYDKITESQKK

`Cc1cnn(CCNCCCOc2ccccc2)c1`: the Percent Effect in test [1] is 1.02%; in test [2], -21.1%; in test [3], -5.54%; in test [4], 5.86%; in test [5], 3.27%; in test [6], 1.08%. The Percent Effect in [7] is 6.85%; in test [8], -25%; in test [9], 6.4%; in [10] it was 3.7%; in test [11] it was -0.782%.
With `Cc1[nH]ccc1C(=O)N1CCC(c2nnc(Cn3cccn3)n2C)CC1`, the Percent Effect in test [1] was -2.68%; in test [2], 2.74%; in test [3], -3.04%; in test [4] it was 10.2%; in test [5] it was 2.98%; in [6], 1.6%. For the same compound, the Percent Effect is 6.42% in [7]; -10.2% in [8]; 5.21% in test [9]; 13.6% in [10]; 1.58% in test [11].
For the compound `Cn1cc(CN2CCOC3(CCCN(C(=O)c4ccco4)C3)C2)cn1` (stereo not given), the Percent Effect was -4.16% in [1]; 13% in [2]; -1.39% in [3]; 4.5% in test [4]; 8.95% in test [5]; -8.28% in test [6]. Moreover, the Percent Effect was 5.49% in test [7]; 1.45% in [8]; 3.23% in test [9]; 8.64% in test [10]; -6.46% in test [11].
For `CC(C)n1ccnc1C1CCN(Cc2ccc(Cl)c(F)c2)CC1`, the Percent Effect in test [1] was -4.75%; in test [2], 5.2%; in test [3] it was 1.93%; in test [4], 15.3%; in [5], 0.885%; in test [6] it was -4.14%. Besides, the Percent Effect in test [7] worked out at 12.5%; in [8] it was 18.3%; in test [9], 6.45%; in test [10] it was 8.64%; in test [11] it was 0.763%.
Turning to `O=C(c1ccnnc1)N1CCN2C[C@H](Oc3cccc(F)c3)C[C@H]2C1`, the Percent Effect in [1] is -1.92%; in [2] it was 8%; in test [3], -1.06%; in test [4], 6.61%; in test [5] it was -2.7%; in [6], -20.2%. Also, the Percent Effect in test [7] was 1.37%; in [8], -0.178%; in [9] it was -2.08%; in [10] it was 10%; in test [11], -6.63%.
In the case of `CCN(CC)c1ccc(NS(=O)(=O)c2cncc(F)c2)cn1`, the Percent Effect is 1.55% in test [1]; 13.7% in test [2]; 2.14% in test [3]; 7.06% in test [4]; 3.57% in test [5]; -5.99% in test [6]. Also, the Percent Effect was 4.71% in test [7]; -23.6% in test [8]; 6.25% in test [9]; 11.1% in [10]; -6.32% in test [11].
For `CC(NC(=O)CCc1cccs1)c1nnc2n1CCC2` (stereo not given), the Percent Effect in test [1] is -4.31%; in [2], 2.7%; in [3], -7.36%; in test [4], 7.21%; in test [5], 1.95%; in test [6] it was -0.554%. Also, the Percent Effect is 7.18% in test [7]; -0.332% in test [8]; 5.94% in test [9]; 18.3% in test [10]; 1.69% in test [11].
In the case of `O=C(NCCNc1cnccn1)N1CCCC1`, the Percent Effect in [1] is -4.38%; in [2] it was 6.33%; in test [3], 8.17%; in [4], -3.74%; in test [5] it was -2.56%; in test [6], 1.94%. Besides, the Percent Effect in [7] was 5.15%; in [8] it was 8.14%; in [9], 1.04%; in [10], 5.06%; in test [11], -18.6%.
Turning to `COc1cccc(COCC(=O)N2CCN(CC(C)(C)O)CC2)c1`, the Percent Effect in test [1] was 1.47%; in test [2], -5.26%; in test [3] it was 7.35%; in [4] it was 8.14%; in test [5], -3.76%; in test [6], 6.51%. Moreover, the Percent Effect in test [7] was -0.167%; in [8], 21%; in test [9], 1.47%; in [10] it was -2.44%; in test [11], -5.7%.
Consider `CCc1ccc(S(=O)(=O)Nc2cn(C)cc(Br)c2=O)cc1`, for which the Percent Effect in test [1] was -3.35%; in test [2] it was 5.41%; in test [3] it was -3.87%; in test [4], 18.4%; in test [5], 4.25%; in test [6], -0.952%. Also, the Percent Effect in test [7] was 11.6%; in [8] it was 6.27%; in test [9], 2.65%; in test [10], 12.2%; in test [11], -5.04%.
